Experimental data reported in the supplement of paper PMC4840960.
Counter-ions that a name gives are not always drawn. ± gives the standard deviation of the averaged measurements.

How the values were obtained:
[1] = test system: E18 rat cortical neuron-glia co-culture; test: fiber score / MBP score (myelination specific beyond OL differentiation) (ratio); higher = more myelination-specific MBP alignment; conditions: treatment time: 8 days (DIV5-DIV13)
Outline: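 Library compounds were applied at 1 or 5 µM in myelination medium, DIV5 to DIV13, to primary E18 rat cortical co-cultures grown at 20,000 cells/well in 96-well plates. After 4 % paraformaldehyde fixation and MBP/Olig2/DAPI immunostaining, four 10X fields per well in duplicate wells were scored. Each value is continuous MBP fiber length per Olig2+ nucleus divided by thresholded MBP area × intensity per Olig2+ nucleus.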

[2] = test system: E18 rat cortical neuron-glia co-culture; test: myelination (MBP fiber length per Olig2+ nucleus), % of 1 µM DAPT response (DMSO = 0) (% of DAPT); higher = more myelination, active = 50 or more; conditions: treatment time: 8 days (DIV5-DIV13)
Outline: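 Library compounds at 1 or 5 µM in myelination medium were applied from DIV5 to DIV13 to papain-dissociated E18 rat cortical co-cultures seeded at 20,000 cells/well on poly-d-lysine/laminin 96-well plates. Fixed cells (4 % paraformaldehyde) were immunostained for MBP and Olig2 with DAPI, and four 10X fields were analysed in each duplicate well. Continuous straight MBP fiber length per Olig2+ nucleus was set to 0 for 0.1 % DMSO and to 100 for a 1 µM positive control.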

Row | SMILES | fiber score / MBP score ([1]; 1 µM) | fiber score / MBP score ([1]; 5 µM) | myelination ([2]; 1 µM) | myelination ([2]; 5 µM)
1 | CO/N=C(\C(=O)N[C@@H]1C(=O)N2C(C(=O)O)=C(COC(C)=O)CS[C@H]12)c1csc(N)n1 [Cefotaxime] | 0.651 | 0.671 | -9.49 (inactive) | -10.3 (inactive)
2 | CSc1nc2cc(Cl)c(Oc3cccc(Cl)c3Cl)cc2[nH]1 [Triclabendazole] | 0.682 | 0.685 | -23.9 (inactive) | -18.7 (inactive)
3 | O=c1n(CCCN2CCN(c3cccc(Cl)c3)CC2)nc2ccccn12 [Trazodone] | 0.819 | 0.5 | -42.9 (inactive) | -62.2 (inactive)
4 | NCC(=O)CCC(=O)O [Aminolevulinic Acid] | 1.11 | 1.44 | 0.461 (inactive) | 39.4 (inactive)
5 | CN(C)CCN(Cc1ccccc1)c1ccccn1 [Tripelennamine] | 0.67 | 0.588 | -35.6 (inactive) | -33.5 (inactive)
6 | O=C1[C@H]2CCCC[C@H]2C(=O)N1CCCCN1CCN(c2nsc3ccccc23)CC1 [Perospirone] | 0.291 | 0.198 | -33.9 (inactive) | -34.5 (inactive)
7 | OCCN(CCO)c1nc(N2CCCCC2)c2nc(N(CCO)CCO)nc(N3CCCCC3)c2n1 [Dipyridamole] | 1.01 | 0.523 | 3.14 (inactive) | -17.3 (inactive)
8 | c1cnc(N2CCN(Cc3ccc4c(c3)OCO4)CC2)nc1 [Piribedil] | 0.774 | 0.712 | -24.5 (inactive) | -35.6 (inactive)
9 | CC(C(=O)O)c1ccc(-c2ccccc2)c(F)c1 (configuration not stated) [Flurbiprofen] | 0.667 ± 0.24 | 0.793 ± 0.03 | -16.8 (inactive) | -13.6 (inactive)
10 | Nc1nc(=O)[nH]cc1F [Flucytosine] | 0.88 | 0.855 | -9.17 (inactive) | -9.52 (inactive)
11 | CN1CCN2c3ncccc3Cc3ccccc3C2C1 (configuration not stated) [Remergil] | 0.819 | 0.663 | 4.96 (inactive) | -19.4 (inactive)
12 | Clc1ccc2c(c1)C(N1CCNCC1)=Nc1ccccc1O2 [Amoxapine] | 1.09 | 0.185 | 0.685 (inactive) | -23.6 (inactive)
13 | O=C1NC(=O)C(c2ccccc2)(c2ccccc2)N1 [Phenytoin] | 0.39 | 0.762 | -17.5 (inactive) | -20.9 (inactive)
14 | CC(=O)Nc1nnc(S(N)(=O)=O)s1 [Acetazolamide] | 0.846 | 0.99 | -4.45 (inactive) | -1.11 (inactive)
15 | CC[C@H](C)C(=O)O[C@H]1C[C@@H](C)C=C2C=C[C@H](C)[C@H](CC[C@@H]3C[C@@H](O)CC(=O)O3)[C@H]21 [Lovastatin] | 2.07 | 6.02 | -6.08 (inactive) | 1.23 (inactive)
16 | Cc1nc2ccccn2c(=O)c1CCN1CCC(C(=O)c2ccc(F)cc2)CC1 [Pirenperone] | 0.876 | 0.646 | -7.44 (inactive) | -11.5 (inactive)
17 | CC(C)OC(=O)CCC/C=C\C[C@@H]1[C@@H](CC[C@@H](O)CCc2ccccc2)[C@H](O)C[C@@H]1O [Latanoprost] | 0.955 | 0.853 | -8.13 (inactive) | -8.74 (inactive)

Row | SMILES | fiber score / MBP score ([1]; 1 µM) | fiber score / MBP score ([1]; 5 µM) | myelination ([2]; 1 µM) | myelination ([2]; 5 µM)
18 | CC(=O)[C@@]1(O)CC[C@H]2[C@@H]3C[C@H](C)C4=CC(=O)C=C[C@]4(C)[C@@]3(F)[C@@H](O)C[C@@]21C [Fluorometholone] | 0.809 | 0.856 | -5.67 (inactive) | 2.04 (inactive)
19 | COc1cc(-c2ccc(=O)[nH]n2)ccc1OC(F)F [Zardaverine] | 0.581 | 0.397 | -34.6 (inactive) | -42.4 (inactive)
20 | C[C@@H]1C[C@H]2[C@@H]3C[C@H](F)C4=CC(=O)C=C[C@]4(C)[C@@]3(F)[C@@H](O)C[C@]2(C)[C@@]1(O)C(=O)SCF [Fluticasone] | 0.729 | 0.694 | -47.4 (inactive) | -24.8 (inactive)
21 | Nc1ccn([C@H]2CC[C@@H](CO)O2)c(=O)n1 [Zalcitabine] | 0.888 | 0.902 | 3.9 (inactive) | -7.3 (inactive)
22 | N[C@@H](C(=O)N[C@@H]1C(=O)N2C(C(=O)O)=C(CSc3c[nH]nn3)CS[C@H]12)c1ccc(O)cc1 [Cefatrizine] | 0.846 | 0.832 | -4.14 (inactive) | -4.37 (inactive)
23 | CC(=O)O[C@]1(C(C)=O)CC[C@H]2[C@@H]3C[C@H](C)C4=CC(=O)CC[C@]4(C)[C@H]3CC[C@@]21C [Medroxyprogesterone acetate] | 1.1 | 0.549 | 0.776 (inactive) | -11.3 (inactive)
24 | NC1CCN(c2nc3c(cc2F)c(=O)c(C(=O)O)cn3-c2ccc(F)cc2F)C1 (configuration not stated) [Tosufloxacin] | 0.855 | 0.665 | -12.3 (inactive) | -14.4 (inactive)
25 | CC(=O)[C@H]1CC[C@H]2[C@@H]3C[C@H](C)C4=CC(=O)CC[C@]4(C)[C@H]3[C@@H](O)C[C@]12C [Medrysone] | 1.11 | 1.1 | 5.47 (inactive) | 6.18 (inactive)
26 | C[C@](N)(Cc1ccc(O)c(O)c1)C(=O)O [Methyldopa] | 1.28 | 0.884 | 22.3 (inactive) | -8.85 (inactive)
27 | OCCOCCN1CCN(C(c2ccccc2)c2ccc(Cl)cc2)CC1 (configuration not stated) [Hydroxyzine pamoate salt] | 0.154 | 0.28 | -6.65 (inactive) | -24.4 (inactive)
28 | CC[N+](C)(CC)CCOC(=O)C(O)(c1ccccc1)C1CCCCC1 (configuration not stated) [Oxyphenonium] | 0.849 | 0.703 | -8.21 (inactive) | -6.58 (inactive)
29 | OC[C@H]1O[C@@H](Oc2cc(O)cc(/C=C/c3ccc(O)cc3)c2)[C@H](O)[C@@H](O)[C@@H]1O [Polydatin] | 0.578 | 0.769 | -20.3 (inactive) | -3.53 (inactive)
30 | COc1cc2nc(N3CCN(C(=O)C4CCCO4)CC3)nc(N)c2cc1OC (configuration not stated) [Terazosin] | 1.2 ± 0.17 | 1.08 ± 0.41 | 11.7 (inactive) | 2.09 (inactive)
31 | CC(=O)O[C@H]1C[C@@H]2CC[C@@H]3[C@H](CC[C@@]4(C)[C@H]3C[C@H]([N+]3(C)CCCCC3)[C@@H]4OC(C)=O)[C@@]2(C)C[C@@H]1N1CCCCC1 [Vecuronium Bromide] | 0.647 | 0.791 | -15.8 (inactive) | -9.35 (inactive)
32 | C=C[C@H]1CN2CC[C@H]1C[C@H]2[C@H](O)c1ccnc2ccc(OC)cc12 [Quinine] | 0.921 | 0.644 | -1.48 (inactive) | -11.3 (inactive)
33 | Cc1cn([C@H]2C=C[C@@H](CO)O2)c(=O)[nH]c1=O [Stavudine] | 0.646 ± 0.15 | 0.637 ± 0.27 | -12.8 (inactive) | -8.63 (inactive)
